Compound activity (PubChem)
Rows were chosen to be rich in hits. Some 19% of all compounds tested hit in one or more screens of this group.
DT40 TDP1 no CPT: qHTS for Inhibitors of human tyrosyl-DNA phosphodiesterase 1 (TDP1): qHTS in cells in absence of CPT | DT40 Tdp1-/- hTDP1 cells, no CPT, ATP luminescence, 48 h | Potency, µM (doses to about 46.2 µM), inactives show top-dose activity change, negative = growth inhibition, most hits filed as inhibitors | hit rate 15% among 420,000; further: potency means the concentration at half of the fitted maximal effect; nearly all actives have a fitted effect of over 55% in size
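Cells were dispensed at 400 per well, compounds added by pin tool, plates incubated ≥48 hr at 37 °C, then CellTiter-Glo added for 30 min at room temperature before luminescence reading. Line: DT40 Tdp1-/- complemented with hTDP1; camptothecin omitted.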
IL1B secr inh: inflammasome signaling inhibition, IL-1 beta readout. THP-1 LPS/ATP IL-1B secretion, AlphaLISA, 16 h; stronger effect = lower value. activity change, % at 57.5 µM. hit rate 4.7% among 360,000. AID 743279; in the data active means activity change below about -50%; inconclusive means mostly about -30% to -49%
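THP-1 cells pretreated 1 hr with compounds (up to 57.5 uM final), then stimulated with LPS (250 ng/mL final) plus ATP (1.25 mM final); secreted IL-1B measured by AlphaLISA after 16 hr, decreased signal indicating inhibition.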
HT1080 IDH1KD tx: HT-1080 IDH1 knockdown cell toxicity (counter line) | HT-1080 IDH1 knockdown viability, ATP luminescence, 48 h | Potency, µM (doses to about 46.1 µM), without a hit: at the top dose activity, negative = toxicity, hits mostly cytotoxic | hit rate 2% among 360,000 | AID 686971;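 further: potency means the concentration at half of the fitted maximal effect; 0% = DMSO wells and -100% = cell-free medium wells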
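In this qHTS, HT-1080 cells depleted of IDH1 are exposed for 48 h at 37 °C to compound titrations. Toxicity is scored from CellTiter-Glo luminescence, with DMSO as full viability and medium alone as none.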
DT40 TDP1 CPT: growth inhibition of DT40 Tdp1-/-;hTDP1 cells with camptothecin (screen for TDP1 inhibitors); Potency, µM (doses to about 46.2 µM), without a hit: top-dose activity change, negative = growth inhibition, usual class: inhibitors; hit rate 12% among 420,000; chicken DT40 Tdp1-/-;hTDP1 cells + 20 nM CPT, ATP luminescence, 48 h; further: potency means the concentration at half of the fitted maximal effect; nearly all actives have a fitted effect of over 55% in size
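Cell growth measured by CellTiter-Glo luminescence after a minimum 48 h, 37 C compound exposure with 20 nM CPT in Tdp1-knockout DT40 cells stably expressing hTDP1, seeded 400/well; qHTS titration format.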
HT1080NT lethal: kills 2HG-producing HT-1080-NT fibrosarcoma cells. HT-1080-NT fibrosarcoma viability, CellTiter-Glo ATP luminescence, 48 h. Potency, µM (highest dose often 46.1 µM), for inactives: top-dose activity, negative = less viability, usual class: cytotoxic. hit rate 1.6% among 360,000. AID 686970;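 further: NT is the 2HG producing partner of a matched IDH1 knockdown line; potency means the concentration at half of the fitted maximal effect; 0% = DMSO-treated cells and -100% = media-only wells without cells; nearly all actives have a fitted effect of over 55% in size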
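Viability of the 2HG-overproducing fibrosarcoma line after 48 hours of compound exposure at 37 degrees C was determined by luminescence with CellTiter-Glo, and concentration-effect curves were then fitted and categorized.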
Starred values were filed as active, the others as inactive; ? = inconclusive; · = no result shown; ! = not active in a repeat; [ ] = another dose, or the depositor's remark. Unless noted, the call rests on the fitted dose curve; in most records, active means well fitted curve in the direction sought with a large enough effect; inconclusive means small, poorly fitted or top-dose-only effect, or another doubt; inactive means no such curve, though single readings can be large; an effect the other way counts as inactive or inconclusive. Unless noted, on the % scale 0 is the no-effect control and ±100 the full control effect.

SMILES	DT40 TDP1 no CPT	IL1B secr inh	HT1080 IDH1KD tx	DT40 TDP1 CPT	HT1080NT lethal
Cc1ccc(NC(=O)c2cccc(OCc3c(C)noc3C)c2)cc1	3%	-9	-12%	1%	-2%
CC1NC(C)(C)Cc2c1ccc1ccccc21 (configuration not stated)	1%	-23	-29%	-3%	-15%
O=C(N/N=C/c1c(Cl)[nH]c2ccccc12)c1ccc2c(c1)OCCO2	?	-57*	-24%	?	-14%
COc1ccc(N(CC(=O)N2CCN(c3cc(C)ccc3C)CC2)S(=O)(=O)c2c(C)noc2C)cc1	13µM*	0	13%	23µM*	9%
CN(c1ccccc1)S(=O)(=O)c1cc(C(=O)c2nccn2C)ccc1Cl	16µM*	-22	6%[9.24 µM]	?	-6%
Cc1ccc(C2=NCCn3c2c2ccc([N+](=O)[O-])cc2[n+]3[O-])cc1	10µM*	8	-6%	4.1µM*	-1%
CCCCNC(=O)c1nc(-c2cc3ccccc3[nH]2)oc1-c1ccccc1	16µM*	6	-9%	?	-16%
Cc1n[nH]c(C)c1NC(=O)CSc1nnnn1-c1cccc(F)c1	10%	3	0%	6%	-3%
CCCCc1ccc(NC(=S)NCCO)cc1	-1%	19	-2%	9%	0%
CCN(CC(=O)Nc1ccccc1C(=O)Nc1ccccc1)Cc1nc2ccccc2c(=O)[nH]1	-1%	57	17%	11%	-7%
Cc1ccc(C)c(NC(=O)CSc2nc3nccnc3c(=O)n2CCc2c[nH]c3ccccc23)c1	12µM*	·	·	12µM*	·
CSc1ncc(C(=O)Nc2cccnc2)c(C(F)(F)F)n1	-1%	-1	11%	-11%	5%
CCOC(=O)CSc1nc2ccc(NC(=O)c3ccccc3F)cc2s1	-9%	·	·	-21%	·
CC(=O)C(C(c1ccccc1)c1c[nH]c2ccccc12)[N+](=O)[O-] (configuration not stated)	5.8µM*	28	23µM*	6.5µM*	?
O=C(NC1CCCC1)C(c1ccncc1)N(CCCN1CCOCC1)C(=O)c1ccc(-c2ccccc2)[nH]1 (configuration not stated)	-23%	?	-11%	-16%	-13%
Cc1ccc(S(=O)(=O)N2C[C@H]3n4c(=O)ccc(=O)n4C[C@H](OC(=O)Nc4c(C)noc4C)[C@@]3(O)C2)cc1	?	-4	-5%	-10%	15%
Cc1ccc(/C=N/NC(=O)c2nnn(-c3nonc3N)c2C(C)C)s1	-22%	3	6%	-12%	11%
CCOCCCNC(=O)C(c1ccc(C)cc1)N(Cc1cccs1)C(=O)c1ccc(NC(C)=O)cc1 (configuration not stated)	18µM*	·	·	21µM*	·
c1csc(COc2ccccc2CNC2CCCCC2)c1	?	-73*	-29%	?	-11%
CC(C)Cc1nn2c(=O)cc(COc3ccc(NC(=O)c4ccco4)cc3)nc2s1	7%	31	-1%	-12%	-1%
O=C1CCCc2c1[nH]c1ccc(CN3CCCCC3)cc21	?	-52*	10µM*	16µM*	?
CCOC(=O)Cn1nc(/C=C/c2ccccc2)ccc1=O	-16%	-3	-2%	-19%	0%
CC1CC(C)CN(CCCNC(=O)c2c(O)nc3ccccn3c2=O)C1 (configuration not stated)	-11%	-8	4%	-1%	0%
COc1ccccc1NC(=O)N1CCN(c2ccnc3cc(Cl)ccc23)CC1	16µM*	-75*	-22%	?	-2%
Cc1ccc(C)c(NC(=O)Cn2cc(C(=O)c3cccs3)c3ccccc32)c1	21µM*	·	·	18µM*	·
SMILES	DT40 TDP1 no CPT	IL1B secr inh	HT1080 IDH1KD tx	DT40 TDP1 CPT	HT1080NT lethal
Cc1cccc(N(C)C(=O)Cn2c(=O)oc3cc(S(=O)(=O)N4CCCCC4)ccc32)c1	-11%	·	·	0%	·
O=C(NCCc1ccccc1)c1cc(-c2ccccc2)c(N2CCOCC2)s1	16µM*	?	-11%	?	0%
Cc1cc(=O)[nH]c2ccc([N+](=O)[O-])cc12	-1%	·	·	6%	·
Cc1nc2sccn2c(=O)c1Br	-12%	14	21%	2%	18%
Cn1cc(CNCc2ccc(-n3cccn3)cc2)c(-c2ccccc2F)n1	21µM*	28	-29%	?	-1%
COC(=O)c1sc(NC(=O)COc2ccccc2C)nc1C	-4%	-10	-18%	0%	-18%
COc1ccc(Oc2ncc3nc(-c4cccs4)c(=O)n(Cc4cccc(OC)c4)c3n2)cc1	-21%	·	·	-1%	·
COc1ccccc1Nc1nnc(SCC2CCCCO2)s1 (configuration not stated)	?	-16	15µM*	6.5µM*	16µM*
CC(OC(=O)c1c[nH]c2ccccc12)C(=O)N1CCCC1 (configuration not stated)	-26%	-6	8%	-1%	15%
CCOc1ccc(-c2cc(C(=O)Nc3ccc(F)cc3)[nH]n2)c(C)c1	-5%	-7	21%	-11%	?
NC(=O)c1nsc(C(=O)N(Cc2cccnc2)C(C(=O)NCc2ccc(F)cc2)c2ccc(F)cc2)c1N (configuration not stated)	-25%	-55*	-4%	-28%	-2%
Cc1c(Cl)cccc1-n1c(SCC(=O)N2CCC(C(=O)O)CC2)nnc1-c1ccncc1	-16%	3	-5%	-6%	-8%
O=[N+]([O-])c1ccc(C[n+]2cc(-c3ccc(Cl)c(Cl)c3)n3c2CCCCC3)cc1	5.8µM*	-25	-2%	?	-9%
Cc1cc(NC(=O)Cc2ccccc2C)no1	-23%	0	-4%	23µM*	-12%
Cc1n[nH]c(=O)nc1N1CCc2ccccc2C1	18µM*	3	0%	-3%	10%
Cc1nn(CC(=O)NCCCN2C(C)CCCC2C)c(=O)c2cc3occc3n12 (configuration not stated)	28%	-24	11%	-19%	3%
CCC(c1nnnn1-c1c(C)cccc1C)N1CCN(CC)CC1 (configuration not stated)	-10%	9	13%	-2%	12%
Cc1ccccc1OCCCCCCN1CCNCC1	16µM*	-74*	?	23µM*	?
CCOc1ccc2nc(SCC(=O)N3CCN(C(=O)c4ccco4)CC3)sc2c1	12µM*	-13	-8%	?	-1%
